The values below come from ChEMBL document CHEMBL3433997, “St. Jude Leishmania screening dataset” (2016).

Each structure is given as a SMILES string.

Holding throughout (format): functional
Assay [1] concerns the target Solute carrier family 2, facilitated glucose transporter member 1 (Homo sapiens) (UniProt P11166). The assay is described as follows: ST_JUDE_LEISH: Cytotoxicity at 2uM final concentration against transgenic Leishmania Mexicana promastigotes LmGLUT1 that are glucose transport deficient and complemented with the human glucose transporter GLUT1. Activity is measured by DNA content using SYBR green in vitro.

For assay [2], the target named is Hexose transporter 1 (Plasmodium falciparum) (UniProt O97467). The assay is described as follows: ST_JUDE_LEISH: Cytotoxicity at 2uM final concentration against transgenic Leishmania Mexicana promastigotes LmPfHT that are glucose transport deficient and complemented with the Plasmodium falciparum hexose transporter. Activity is measured by DNA content using SYBR green in vitro.

Assay [3] has as its target Glucose transporter (Leishmania mexicana) (UniProt O61059). The experiment in a line: ST_JUDE_LEISH: Cytotoxicity at 2uM final concentration against transgenic Leishmania Mexicana promastigotes LmGT2 that are glucose transport deficient and complemented with the L. Mexicana glucose transporter 2. Activity is measured by DNA content using SYBR green in vitro.

Chain of Solute carrier family 2, facilitated glucose transporter member 1 (Homo sapiens) (P11166 whole entry): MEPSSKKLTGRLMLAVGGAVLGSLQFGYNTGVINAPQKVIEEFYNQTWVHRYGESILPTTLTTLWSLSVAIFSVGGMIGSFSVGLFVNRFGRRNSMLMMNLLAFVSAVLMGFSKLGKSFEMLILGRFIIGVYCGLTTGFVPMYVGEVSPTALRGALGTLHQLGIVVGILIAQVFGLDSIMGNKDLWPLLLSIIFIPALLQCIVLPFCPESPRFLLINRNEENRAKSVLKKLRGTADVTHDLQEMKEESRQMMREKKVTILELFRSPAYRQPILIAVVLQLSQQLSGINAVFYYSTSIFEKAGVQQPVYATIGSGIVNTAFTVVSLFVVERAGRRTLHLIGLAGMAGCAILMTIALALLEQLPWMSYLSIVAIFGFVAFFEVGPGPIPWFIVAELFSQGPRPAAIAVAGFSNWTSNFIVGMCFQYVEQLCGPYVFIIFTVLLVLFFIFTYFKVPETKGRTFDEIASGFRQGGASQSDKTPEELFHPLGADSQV

For the compound `Cn1cncc1CNCc1ccc(-c2cccc(-c3nc4ccccc4[nH]3)c2)cc1`, the inhibition in assay [1] was -1.06%; in assay [2], -1.22%; in assay [3] it was -4.84%.

As for `CCOc1ccc(-c2nonc2NC(=O)c2ccc(Cl)cc2)cc1OCC`, the inhibition in assay [1] amounted to 4.45%; in assay [2], 4.43%; in assay [3], 4.61%.

In the case of `Cc1ccc(NC(=O)Nc2ccc(Cn3ncc(N4CCCNCC4)c(Cl)c3=O)cc2)cc1`, the inhibition amounted to 2.01% in assay [1], 4.54% in assay [2] and 1.32% in assay [3].

For `O=C(O[C@@H]1CN[C@H](C#Cc2cc3ncnc(Nc4ccc5c(cnn5Cc5cccc(F)c5)c4)c3s2)C1)N1CCCC1`, the results for the inhibition in assay [1], in assay [2] and in assay [3] were 1.37%, 0.19% and -1.8%, respectively.

As to `NOCCCOc1ccccc1`, the inhibition is 0.04% in assay [1], -0.12% in assay [2] and 0.73% in assay [3].

Regarding `CN(C)CCN(C)Cc1ccc(-c2ccc(NC(=O)c3cccc(C#N)c3)cc2)cc1`, the inhibition in assay [1] turned out to be 3.64%; in assay [2], 2.58%; in assay [3] it was 0.19%.

`Cc1ccc(CN2CCCN(Cc3cccc(C(=O)Nc4ccc(C(C)(C)C)cc4)c3)CC2)s1`: the figures for the inhibition in assay [1], in assay [2] and in assay [3] were 7.92%, 2.76% and 0.76%, respectively.

Take `CN1CCN(CCCN(Cc2cccc(-c3ccc(CNCCc4ccccc4)cc3)c2)C(=O)Nc2ccccc2)CC1`: the inhibition in assay [1] came to 2.48%; in assay [2], 7.14%; in assay [3], 1.35%.

For `COc1cc(CNCCCNc2cc(=O)c3ccccc3[nH]2)c2c(c1)C(C)CN2C(=O)OC(C)(C)C` (configuration not stated), the inhibition in assay [1] was 9.27%; in assay [2], 10.7%; in assay [3] it was 4.19%.

Regarding `COc1ccc(Nc2nccc(N3CCC(NC(=O)c4cccc(NC(C)=O)c4)C3)n2)cc1` (configuration not stated), the inhibition was 0.39% in assay [1], 0.61% in assay [2] and 1.86% in assay [3].

As to `CC1N=C(N)N=C(N)N1OCc1cccc2ccccc12` (configuration not stated), the inhibition in assay [1] came to 1.93%; in assay [2], 0.04%; in assay [3], 1.84%.

Consider `Cc1cccc2nc(-c3cccc(-c4cccc(NC(=O)NCc5cccc(F)c5)c4)c3)[nH]c12`, for which the inhibition in assay [1] worked out at 4.66%; in assay [2], 6.34%; in assay [3], 5.41%.

`COc1cc(C=CC(=O)N2CCC(CCN3CCC(c4c[nH]c5ccccc45)CC3)CC2)cc(OC)c1`: the inhibition is 4.99% in assay [1], 6.56% in assay [2] and 3.47% in assay [3].

Consider `Cc1cccc(C=NN=c2cc(C)[nH]c3ccc(F)cc23)n1`, for which the inhibition in assay [1] was 6.63%; in assay [2], 6.71%; in assay [3] it was 4.02%.

On to `Nc1ccc2nc(C=Cc3ccc(Cl)cc3)[nH]c2c1`, for which the results for the inhibition in assay [1], in assay [2] and in assay [3] were 3.56%, 3.93% and 5.14%, respectively.

For the compound `C=C(C)C1CC=C(CN2CCC(N3CCc4cc(NC(=O)c5cc(C)on5)ccc43)C2)CC1` (configuration not stated), the inhibition in assay [1] amounted to 2.54%; in assay [2], 4.39%; in assay [3] it was 4%.

As to `CC(C)C1CCc2nc(N)nc(N)c2C1` (configuration not stated), the results for the inhibition in assay [1], in assay [2] and in assay [3] were 2.52%, 4.4% and 0.91%, respectively.

Take `CS(=O)(=O)NCCCNCc1cccc(-c2ccc(-c3nc4cc(C(F)(F)F)ccc4[nH]3)s2)c1`: the inhibition in assay [1] came out at 1.55%; in assay [2], 2.21%; in assay [3], 1.74%.

Take `Cc1ccc(C(C)C)cc1CON1C(=N)N=C(N)NC1(C)C`: the inhibition stood at 11.2% in assay [1], 10.7% in assay [2] and 10.9% in assay [3].

`Cc1ccc(C(=O)Nc2ccc(Nc3ccnc4cc(-c5ccncc5)ccc34)cc2O)cc1`: the inhibition in assay [1] was -0.09%; in assay [2] it was -0.05%; in assay [3], 1.37%.

As for `N#Cc1cnc(Nc2ccc(Oc3ccccc3)cc2)nc1Nc1cccc(S(N)(=O)=O)c1`, the inhibition in assay [1] was -0.14%; in assay [2] it was 5.38%; in assay [3], 5.25%.

For `CCc1nn2c(Nc3ccncc3)cc(C)nc2c1-c1ccccc1`, the inhibition in assay [1] worked out at 3.36%; in assay [2] it was 3.33%; in assay [3] it was 1.85%.

Turning to `COc1ccc(-c2nonc2NC(=O)c2cccc(Cl)c2)cc1OC`, the values for the inhibition in assay [1], in assay [2] and in assay [3] were 4.3%, 1.03% and 1.34%, respectively.

Consider `Cn1c(Nc2cc(C(C)(C)C)on2)nc2cc(Nc3ccnc(Nc4ccc(CS(C)(=O)=O)cc4)n3)ccc21`, for which the inhibition amounted to 1.46% in assay [1], 1.48% in assay [2] and 2.34% in assay [3].

Consider `Cc1cc2nc(-c3ccc(/C=C/C(=O)NCCCc4ccccc4)cc3)[nH]c2cc1C`, for which the inhibition was determined as 4.43% in assay [1], 2.87% in assay [2] and 1.65% in assay [3].

As to `COc1ccc(-c2cccc(NC(=O)c3ccc(C#N)cc3)c2)cc1CN1CCCC1`, the inhibition in assay [1] worked out at 11.3%; in assay [2] it was 11.1%; in assay [3], 2.91%.

Turning to `Oc1cccc(Nc2nc(NCc3ccccc3)c3ccccc3n2)c1`, the inhibition in assay [1] came to 22.9%; in assay [2], 19.9%; in assay [3], 11.8%.

Turning to `Nc1nc(N)c2c(Oc3cccc(Cl)c3)cccc2n1`, the inhibition in assay [1] is 1.52%; in assay [2], 1.79%; in assay [3], -1.1%.

Regarding `COc1ccc(OC)c(NC(=O)C2c3ccccc3C(=O)N(CC(C)C)C2c2cccs2)c1` (configuration not stated), the results for the inhibition in assay [1], in assay [2] and in assay [3] were -1.99%, -2.35% and -0.44%, respectively.

With `CCCC(=O)Nc1ccc(OCCCN(Cc2cccc(C(F)(F)F)c2)c2ccc(C#N)c(C(F)(F)F)c2)cc1`, the inhibition in assay [1] stood at 2.19%; in assay [2], 2.43%; in assay [3], 1.64%.

As for `CCCN(Cc1ccc(OCC)cc1)Cc1cc(=O)c2cc(Cl)ccc2[nH]1`, the inhibition in assay [1] was 8.02%; in assay [2], 8%; in assay [3], 7.1%.

With `Cc1cc(N(C)CCN(C)C)nc(Nc2ccc(Cl)cc2)n1`, the figures for the inhibition in assay [1], in assay [2] and in assay [3] were 5.23%, 5.67% and 7.48%, respectively.

On to `O=S(=O)(Nc1cc2c(cc1O)CCN(C1CCC1)CC2)c1ccc(Oc2ccc(F)cc2)cc1`, for which the inhibition in assay [1] stood at 2.05%; in assay [2] it was 1.02%; in assay [3], 0.51%.

`O=[N+]([O-])c1ccc(N/C(=N\c2ccccc2Br)NCCOc2ccccc2)c(O)c1`: the inhibition in assay [1] was 0.7%; in assay [2], -0.42%; in assay [3], -2.35%.

What is called inhibition is the change of the read-out against control, counted positive when it falls.
